Measurements taken from the supplement of paper PMC8007513.
Counter-ions that a name gives are not always drawn. ± gives the standard error. In all, about 1,300 compounds went through this assay and about 130 (10%) showed an effect of 50% or more. Many of the other results were omitted from the sample, so strong results are more common in it than they were.

System: Trichoderma virens ATCC 9645
Assay: growth yield (OD600) with compound + IPBC relative to untreated control; higher = less growth inhibition
Conditions: compound concentration: 100 uM, IPBC concentration: 200 ng/ml
How it was run: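 Growth appears as means of duplicate screens, relative to the control containing neither agent. To obtain it, OD600 was read on a BioTek EL800 at 40 h and 72 h. The cultures were 100 μl aliquots in 96-well plates at 30 °C, holding Trichoderma virens ATCC 9645 spores at 15,000 spores ml^−1 in potato dextrose broth, library compounds at 100 μM final, and, in some wells, a biocide at 200 ng ml^−1.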

| SMILES | growth yield (40 h) | growth yield (72 h) |
| --- | --- | --- |
| CCCCOc1ccc(CC(=O)NO)cc1 [Bufexamac] + CCCCNC(=O)OCC#CI [3-iodo-2-propynyl butylcarbamate (IPBC)] | 99.59 ± 0.16% | 95.438 ± 1e-14% |
| CN(C)[C@@H]1C(O)=C(C(N)=O)C(=O)[C@@]2(O)C(O)=C3C(=O)c4c(O)ccc(Cl)c4[C@@H](O)[C@H]3C[C@@H]12 [Demeclocycline hydrochloride] + CCCCNC(=O)OCC#CI [3-iodo-2-propynyl butylcarbamate (IPBC)] | 68.8 ± 2.4% | 76.1 ± 1.1% |
| Nc1nc(O)c2ncn(CCC(CO)CO)c2n1 [Penciclovir] + CCCCNC(=O)OCC#CI [3-iodo-2-propynyl butylcarbamate (IPBC)] | 82.76 ± 0.48% | 95.6 ± 1.3% |
| NC[C@H]1CC[C@H](C(=O)O)CC1 [Tranexamic acid] + CCCCNC(=O)OCC#CI [3-iodo-2-propynyl butylcarbamate (IPBC)] | 100 ± 3.8% | 104 ± 1.1% |
| CCC[C@H](N[C@@H](C)C(=O)N1[C@H](C(=O)O)C[C@@H]2CCCC[C@@H]21)C(=O)OCC [Perindopril] + CCCCNC(=O)OCC#CI [3-iodo-2-propynyl butylcarbamate (IPBC)] | 98.8 ± 5.1% | 97.5 ± 3.1% |
| CO[C@H]1/C=C/O[C@@]2(C)Oc3c(C)c(O)c4c(O)c(c(/C=N/N5CCN(C6CCCC6)CC5)c(O)c4c3C2=O)NC(=O)/C(C)=C\C=C\[C@H](C)[C@H](O)[C@@H](C)[C@@H](O)[C@@H](C)[C@H](OC(C)=O)[C@@H]1C [Rifapentine] + CCCCNC(=O)OCC#CI [3-iodo-2-propynyl butylcarbamate (IPBC)] | 90.2 ± 0.95% | 94.5 ± 2.6% |
| CCCCc1ccc2[nH]c(NC(=O)OC)nc2c1 [Parbendazole] + CCCCNC(=O)OCC#CI [3-iodo-2-propynyl butylcarbamate (IPBC)] | 27 ± 4.1% | 80.2 ± 2.2% |
| Cc1ccccc1C(=O)Nc1ccc(C(=O)N2CCCC(O)c3cc(Cl)ccc32)c(C)c1 (centres undefined) [Tolvaptan] + CCCCNC(=O)OCC#CI [3-iodo-2-propynyl butylcarbamate (IPBC)] | 107 ± 2.5% | 107.1 ± 0.94% |
| CCC1(c2ccccc2)NC(=O)N(C)C1=O (centres undefined) [Mephenytoin] + CCCCNC(=O)OCC#CI [3-iodo-2-propynyl butylcarbamate (IPBC)] | 88.5 ± 2.4% | 100 ± 9.9% |
| CCOc1ccccc1OC(c1ccccc1)C1CNCCO1 (centres undefined) [Reboxetine mesylate] + CCCCNC(=O)OCC#CI [3-iodo-2-propynyl butylcarbamate (IPBC)] | 82.92 ± 0.32% | 90.61 ± 0.63% |
| COc1ccc(C[C@@H]2c3cc(OC)c(OC)cc3CC[N@+]2(C)CCC(=O)OCCCCCOC(=O)CC[N@@+]2(C)CCc3cc(OC)c(OC)cc3[C@H]2Cc2ccc(OC)c(OC)c2)cc1OC [Cisatracurium besylate] + CCCCNC(=O)OCC#CI [3-iodo-2-propynyl butylcarbamate (IPBC)] | 78.3 ± 2.1% | 85.9 ± 4.1% |
| CC(N)C(O)c1ccccc1 (centres undefined) [Phenylpropanolamine hydrochloride] + CCCCNC(=O)OCC#CI [3-iodo-2-propynyl butylcarbamate (IPBC)] | 97.1 ± 7.5% | 101 ± 3.5% |
| CN1CCCC(CC2c3ccccc3Sc3ccccc32)C1 (centres undefined) [Metixene hydrochloride] + CCCCNC(=O)OCC#CI [3-iodo-2-propynyl butylcarbamate (IPBC)] | 48.9 ± 2.2% | 85.3 ± 2% |
| CN(C)[C@@H]1C(O)=C(C(N)=O)C(=O)[C@@]2(O)C(O)=C3C(=O)c4c(O)cccc4[C@@](C)(O)[C@H]3C[C@@H]12 [Tetracycline hydrochloride] + CCCCNC(=O)OCC#CI [3-iodo-2-propynyl butylcarbamate (IPBC)] | 99.3 ± 11% | 96.9 ± 6.3% |
| O=C1c2c(O)ccc(O)c2C(=O)c2c(NCCNCCO)ccc(NCCNCCO)c21 [Mitoxantrone dihydrochloride] + CCCCNC(=O)OCC#CI [3-iodo-2-propynyl butylcarbamate (IPBC)] | 1.27 ± 1.3% | 0% |
| CCCNC(C)(C)COC(=O)c1ccccc1 [Meprylcaine hydrochloride] + CCCCNC(=O)OCC#CI [3-iodo-2-propynyl butylcarbamate (IPBC)] | 87.7 ± 7.6% | 91.8 ± 5.1% |
| CCCCOc1ccc(C(=O)CCN2CCCCC2)cc1 [Dyclonine hydrochloride] + CCCCNC(=O)OCC#CI [3-iodo-2-propynyl butylcarbamate (IPBC)] | 75.4 ± 1.1% | 90.8 ± 1.5% |
| CNCCC=C1c2ccccc2CCc2ccccc21 [Nortriptyline hydrochloride] + CCCCNC(=O)OCC#CI [3-iodo-2-propynyl butylcarbamate (IPBC)] | 70.5 ± 2.2% | 94.28 ± 0.73% |
| CCN(CC)CCOC(=O)C(Cc1cccc2ccccc12)CC1CCCO1 (centres undefined) [Nafronyl oxalate] + CCCCNC(=O)OCC#CI [3-iodo-2-propynyl butylcarbamate (IPBC)] | 71.5 ± 1.3% | 87.36 ± 0.1% |

| SMILES | growth yield (40 h) | growth yield (72 h) |
| --- | --- | --- |
| N=C(N)c1ccc(OCCCCCOc2ccc(C(=N)N)cc2)cc1 [Pentamidine isethionate] + CCCCNC(=O)OCC#CI [3-iodo-2-propynyl butylcarbamate (IPBC)] | 2.7 ± 0.48% | 2.1 ± 0.42% |
| CCCOc1ccc2[nH]c(NC(=O)OC)nc2c1 [Oxibendazol] + CCCCNC(=O)OCC#CI [3-iodo-2-propynyl butylcarbamate (IPBC)] | 44.6 ± 2.1% | 85 ± 4.8% |
| CC(C)CC(N(C)C)C1(c2ccc(Cl)cc2)CCC1 (centres undefined) [Sibutramine hydrochloride] + CCCCNC(=O)OCC#CI [3-iodo-2-propynyl butylcarbamate (IPBC)] | 76.7 ± 0.79% | 90.82 ± 0.42% |
| O=P(O)(O)C(O)(Cc1cccnc1)P(=O)(O)O [Risedronic acid monohydrate] + CCCCNC(=O)OCC#CI [3-iodo-2-propynyl butylcarbamate (IPBC)] | 88.8 ± 2.7% | 91.66 ± 0.42% |
| O=C(O)CN(CCN(CC(=O)O)CC(=O)O)CCN(CC(=O)O)CC(=O)O [Pentetic acid] + CCCCNC(=O)OCC#CI [3-iodo-2-propynyl butylcarbamate (IPBC)] | 18.7 ± 1.6% | 88.41 ± 0.73% |
| COC(=O)Nc1nc2cc([S+]([O-])c3ccccc3)ccc2[nH]1 (centres undefined) [Oxfendazol] + CCCCNC(=O)OCC#CI [3-iodo-2-propynyl butylcarbamate (IPBC)] | 93.4 ± 6.3% | 98.2 ± 4.2% |
| O=C1c2c(O)cccc2Cc2cccc(O)c21 [Anthralin] + CCCCNC(=O)OCC#CI [3-iodo-2-propynyl butylcarbamate (IPBC)] | 71.8 ± 3.8% | 82.4 ± 1.3% |
| CC1=C(/C=C/C(C)=C/C=C/C(C)=C\C(=O)O)C(C)(C)CCC1 [Isotretinoin] + CCCCNC(=O)OCC#CI [3-iodo-2-propynyl butylcarbamate (IPBC)] | 83.5% | 105 ± 16% |
| COC(=O)C1=C(C#N)NC(C)=C(C(=O)OC(C)C)C1c1cccc([N+](=O)[O-])c1 (centres undefined) [Nilvadipine] + CCCCNC(=O)OCC#CI [3-iodo-2-propynyl butylcarbamate (IPBC)] | 107.2 ± 0.16% | 102 ± 2.5% |
| COC(=O)Nc1nc2cc(C(=O)c3ccc(F)cc3)ccc2[nH]1 [Flubendazol] + CCCCNC(=O)OCC#CI [3-iodo-2-propynyl butylcarbamate (IPBC)] | 86.4 ± 5.4% | 91.1 ± 4.9% |
| COC(=O)Nc1nc2cc(C(=O)c3ccccc3)ccc2[nH]1 [Mebendazole] + CCCCNC(=O)OCC#CI [3-iodo-2-propynyl butylcarbamate (IPBC)] | 68 ± 1.9% | 89.36 ± 0.63% |
| O=C1c2cccc(O)c2C(=O)c2c(O)cccc21 [1,8-Dihydroxyanthraquinone] + CCCCNC(=O)OCC#CI [3-iodo-2-propynyl butylcarbamate (IPBC)] | 55.12 ± 0.16% | 77.2 ± 1.9% |
| Cc1ncc(CO)c(CO)c1O [Pyridoxine hydrochloride] + CCCCNC(=O)OCC#CI [3-iodo-2-propynyl butylcarbamate (IPBC)] | 79.58 ± 0.79% | 85.7 ± 2.2% |
| C=C(NC(=O)C(=C)NC(=O)c1csc(C2=N[C@@H]3c4csc(n4)[C@H]4NC(=O)c5csc(n5)[C@H]([C@](C)(O)[C@@H](C)O)NC(=O)[C@H]5CSC(=N5)/C(=C/C)NC(=O)[C@H]([C@@H](C)O)NC(=O)c5csc(n5)[C@]3(CC2)NC(=O)[C@H](C)NC(=O)C(=C)NC(=O)[C@H](C)NC(=O)[C@H]([C@@H](C)CC)N[C@@H]2C=Cc3c([C@H](C)O)cc(nc3[C@H]2O)C(=O)O[C@@H]4C)n1)C(N)=O [Thiostrepton] + CCCCNC(=O)OCC#CI [3-iodo-2-propynyl butylcarbamate (IPBC)] | 101 ± 2.5% | 100 ± 1.6% |
| N#Cc1cc(NC(=O)C(=O)O)c(Cl)c(NC(=O)C(=O)O)c1 [Lodoxamide] + CCCCNC(=O)OCC#CI [3-iodo-2-propynyl butylcarbamate (IPBC)] | 114 ± 10% | 109 ± 12% |
| C[N+]1(C)CCC(OC(=O)C(O)(c2ccccc2)C2CCCC2)C1 (centres undefined) [Glycopyrrolate] + CCCCNC(=O)OCC#CI [3-iodo-2-propynyl butylcarbamate (IPBC)] | 101 ± 14% | 98.7 ± 8.1% |
| CCc1cccc(CC)c1NC(=O)CN(CC(=O)O)CC(=O)O [Etifenin] + CCCCNC(=O)OCC#CI [3-iodo-2-propynyl butylcarbamate (IPBC)] | 87.7 ± 4.1% | 94.4 ± 2.3% |
| CCCSc1ccc2[nH]c(NC(=O)OC)nc2c1 [Albendazole] + CCCCNC(=O)OCC#CI [3-iodo-2-propynyl butylcarbamate (IPBC)] | 87.7 ± 8.9% | 99.7 ± 2.8% |
